The source of these data is PubChem BioAssay (NCATS).

A short description of test [1]: Cytometric Cell-Based qHTS for Inhibitors of the mTORC1 Signaling Pathway in MEF (Tsc2-/-, p53-/-) Cells (AID 2660).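 Further: percent of cells above a phospho-rpS6 to PI ratio cutoff in each well; series mostly up to about 38 µM.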 The gist of the method:
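Tsc2-/-, p53-/- MEFs (empty vector) exposed to compound 24 h at 37 C, fixed, stained with Alexa-488 anti-phospho-rpS6 Ser235/236 and propidium iodide. Acumen laser scanning; phospho-S6/PI ratio thresholded against 7.5 nM rapamycin, reported as % positive cells.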
In general terms: Quantitative high-throughput screening tests each substance at several concentrations.

Test [2] can be described thus: High Content Imaging Cell-Based qHTS for Inhibitors of the mTORC1 Signaling Pathway in MEF (Tsc2-/-, p53-/-) Cells (AID 2666).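 Further: percent of cells scored positive for phospho-rpS6 Ser235/236 immunostaining by imaging.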 A digest of the protocol:
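Phospho-rpS6 (Ser235/236) immunofluorescence, normalized and scored as % positive cells using rapamycin and DMSO controls, was read in empty-vector Tsc2-/-, p53-/- MEFs after 24 h compound exposure at 37 C; propidium iodide counted cells.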

Test [3] can be described thus: High Content Imaging Cell-Based qHTS for Inhibitors of the mTORC1 Signaling Pathway in MEF Cells (AID 2667). Further: potency means the concentration at half of the fitted maximal effect. The gist of the method:
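WT MEFs (Tsc2-/-, p53-/- re-expressing Tsc2), in DMEM + 10% FBS, were treated with compound for 24 h at 37 C. Cells were then fixed and stained for phospho-rpS6 Ser235/236 with propidium iodide as cell count. Values are % positive cells, with thresholds set against rapamycin-treated cells.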

A short description of test [4]: Cytometry Cell-Based qHTS for Inhibitors of the mTORC1 Signaling Pathway in MEF cells (AID 2668). Further: potency means the concentration at half of the fitted maximal effect. A digest of the protocol: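 Pathway inhibition in WT Tsc2-rescued Tsc2-/-, p53-/- MEFs is measured as the Alexa-488 phospho-rpS6 to propidium iodide intensity ratio after 24 hrs of compound at 37 degree Celsius. PI-stained cell number gives viability.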
Test [5] addresses Ubiquitin carboxyl-terminal hydrolase 2 (Homo sapiens) (UniProt O75604). The test can be described thus: qHTS Validation Assay for Inhibitors of Ubiquitin-specific Protease USP2a Using CHOP2 as the Reporter (AID 463106). The gist of the method:
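USP2 core (10 nM final) was preincubated with compound 30 min at RT in pH 8.0 Tris/CaCl2/beta-ME/CHAPS buffer. Ub-CHOP2 and reporter substrate (25 nM final each) were then added, with fluorescence (Ex 485/Em 531) read after 60 min. Data were normalized to NEM full inhibition and fitted to concentration-response curves.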

For test [6], the target named is DNA polymerase III PolC-type (Bacillus subtilis (strain 168)) (UniProt P13267). In words: qHTS Validation Assay for the Inhibitors of DNA Replication in Gram-Positive Bacteria (AID 485295).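 Further: reconstituted holoenzyme with PolC plus beta clamp SSB and primase; PicoGreen fluorescence of double-stranded DNA made on primed circular M13 template; series mostly up to about 57 µM.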 The gist of the method: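 Primed replication of single-stranded M13Gori by a four-protein B. subtilis holoenzyme is measured at room temperature. Double-stranded product is quantified by PicoGreen fluorescence after an EDTA stop; inhibition is scaled between DMSO and EDTA controls.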

The target of test [7] is Tumor susceptibility gene 101 protein (Homo sapiens) (UniProt Q99816). In words: qHTS Validation Assay for Iinhibitors of HIV-1 Budding by Blocking the Interaction of PTAP/TSG101 (AID 485342; calls by dose curve). The gist of the method: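 Fluorescence anisotropy measured PTAP-Tsg101 interaction. Final concentrations were 10 uM protein domain and 50 nM labeled peptide, equilibrated 20 min at room temperature.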

The target of test [8] is Beta-2 adrenergic receptor (Homo sapiens) (UniProt P07550). The test can be described thus: qHTS validation assay of beta-arrestin-biased ligands of beta2-adrenergic receptor (AID 485366). The gist of the method: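 Tango cells expressing recombinant beta2-AR and beta-arrestin with tTA-driven luciferase, in DMEM with 1% FBS. Compounds were titrated up to 46 microM for 18 hr at 37 degrees C. Luminescence was read 15 min after substrate; curves were fitted and class-assigned.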

Test [9] addresses ATP-dependent 6-phosphofructokinase (Trypanosoma brucei brucei) (UniProt O15648). In words: qHTS Validation Assay to Find Inhibitors of T. brucei phosphofructokinase (AID 485368). The gist of the method: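 Activity was read as ADP production by luminescence (ADP-Glo) after 45 min at room temperature. The enzyme was 1.25nM PFK in 0.1M TEA pH 8.0 with 0.5 mM F6P, 0.1mM ATP and 5 mM MgCl2. Compounds were titrated up to 57 uM and % activity normalized to no-enzyme and full-enzyme controls.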

A short description of test [10]: Quantitative high throughput screen for delayed death inhibitors of the malarial parasite plastid, 96 hour incubation (AID 488745).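 Further: luciferase-expressing P. falciparum in erythrocytes at 2% hematocrit and 0.1% parasitemia; series mostly up to about 29 µM; nearly all actives have a fitted effect of over 70% in size.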 The gist of the method:
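Growth of reporter-bearing P. falciparum in red cells is measured after 96 h with compound, covering two erythrocytic cycles. Luminescence from the integrated luciferase serves as the growth signal.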

Test [11] is described as follows: Quantitative high throughput screen for delayed death inhibitors of the malarial parasite plastid, 48 hour incubation (AID 488752). Further: nearly all actives have a fitted effect of over 65% in size. A digest of the protocol: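 One parasite generation (48 h, 37 C, 5% CO2) of luciferase-reporter P. falciparum in erythrocytes is run with test compound; decreased luminescence indicates inhibited growth.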
The target in test [12] is Thioredoxin reductase 1, cytoplasmic (Rattus norvegicus) (UniProt O89049). In words: qHTS Assay for Inhibitors of Mammalian Selenoprotein Thioredoxin Reductase 1 (TrxR1) (AID 488773).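 Further: drop in NADPH fluorescence over an 8 min run after selenite addition; series mostly up to about 57 µM; nearly all actives have a fitted effect of over 40% in size.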 To be noted: Potency: inhibition. A digest of the protocol: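 Steps: enzyme (90 nM) plus NADPH (400 uM final), 5 min at ~22 deg C; compound added, 15 min; selenite (400 uM final) added; fluorescence followed for 8 min. Concentration-response curves derived from the normalized delta values.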

The target of test [13] is Flap endonuclease 1 (Homo sapiens) (UniProt P39748). The test can be described thus: qHTS Validation Assay for the Inhibitors of Human Flap endonuclease 1 (FEN1) (AID 488816). The gist of the method:
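Human FEN1 (10 nM) preincubated 15 min at room temperature with compounds, then flap DNA substrate added at 50 nM final. Fluorescence read at 0 and 15 min; concentration-response fitted with four-parameter Hill equation.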

In test [14] the target is M-phase phosphoprotein 8 (Homo sapiens) (UniProt Q99549). The test can be described thus: qHTS Validation Assay for Inhibitors for MPP8 Chromodomain Interactions with Methylated Histone Tails (AID 488949).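 Further: AlphaScreen signal from MPP8 chromodomain bound to biotinylated H3K9me3 peptide; top concentration of the series differs between compounds; nearly all actives have a fitted effect of over 55% in size.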 The gist of the method: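 Disruption of the preformed MPP8–trimethyl-H3K9 peptide complex (both 50 nM, 30 min, RT) is measured after 30 min compound exposure, using AlphaScreen proximity beads; aurintricarboxylic acid titration serves as plate control.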

The target in test [15] is Chromobox protein homolog 1 (Homo sapiens) (UniProt P83916). The test can be described thus: qHTS Validation Assay for Inhibitors of HP1-beta Chromodomain Interactions with Methylated Histone Tails (AID 488953).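 Further: loss of AlphaScreen luminescence from HP1-beta binding biotinylated H3K9me3 peptide; series mostly up to about 110 µM; nearly all actives have a fitted effect of over 50% in size.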 The gist of the method: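 Measured as loss of AlphaScreen luminescence from streptavidin donor and nickel acceptor beads (10 ug/mL final) bridging HP1-beta and biotin-H3(1-18)K9me3, each 50 nM. Compounds met the preassembled complex for 30 min at RT.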

Test [16] deals with Methanococcus maripaludis chaperonin (MmCpn) (UniProt Q6LX38). In words: High-Throughput Screening for Modulators of Cytosolic Chaperonin Activity: MmCpn Primary Screen (AID 488978).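 Further: 50 nM MmCpn enzyme hydrolysing 30 µM ATP at 37 °C.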 The gist of the method:
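Measures ATPase turnover of the M. maripaludis chaperonin (50 nM final) against 30 uM ATP over 10 min at 37C, with compound added 5 min beforehand at room temperature. ADP is quantified by HTRF immunodetection.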

Test [17] has as its target Thioredoxin reductase 1, cytoplasmic (Rattus norvegicus) (UniProt O89049). The test can be described thus: qHTS Assay for Substrates of Mammalian Selenoprotein Thioredoxin Reductase 1 (TrxR1) (AID 488772).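 Further: NADPH fluorescence in the first read after selenite addition and not the 8 min delta; series mostly up to about 57 µM; a drop in NADPH fluorescence below the no-compound background marks a TrxR1 substrate.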 A digest of the protocol:
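Quantitative HTS in Tris-HCl buffer at pH 7.5 with EDTA and Tween-20, using rat TrxR1, 400 uM NADPH and 400 uM selenite (final). A fall in initial NADPH fluorescence relative to background marked substrate behaviour.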

A short description of test [18]: qHTS Validation Assay to Find Inhibitors of Chronic Active B-Cell Receptor Signaling (AID 485345; active means well fitted curve in the direction sought with a large enough effect in the main read-out, with a control signal flat, not every such curve was filed as active). The gist of the method: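 TMD8 ABC-DLBCL cells stably carrying doxycycline-inducible IkappaBalpha–green luciferase fusion plus unfused red luciferase; compounds 46 uM to 3 nM, 4 h at 37C with doxycycline. Corrected green/red luminescence ratio normalized to 10 uM MG-132 and basal cell wells; curves fitted.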

Test [19] can be described thus: Validation screen for small molecules that induce DNA re-replication in MCF 10A normal breast cells (AID 463097). Further: nearly all actives have a fitted effect of over 60% in size. A digest of the protocol:
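DNA re-replication was detected as a rise in nuclei with elevated Hoechst fluorescence after a 48 hr compound exposure of MCF 10A cells at 37 C.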

Records with an inconclusive call do not appear. Activity calls are given as the source filed them. Unless noted, the call rests on the fitted dose curve; in most records, active means well fitted curve in the direction sought with a large enough effect; inconclusive means small, poorly fitted or top-dose-only effect, or another doubt; inactive means no such curve, though single readings can be large; an effect the other way counts as inactive or inconclusive.

Sequence of Methanococcus maripaludis chaperonin (MmCpn) (Q6LX38 1-543): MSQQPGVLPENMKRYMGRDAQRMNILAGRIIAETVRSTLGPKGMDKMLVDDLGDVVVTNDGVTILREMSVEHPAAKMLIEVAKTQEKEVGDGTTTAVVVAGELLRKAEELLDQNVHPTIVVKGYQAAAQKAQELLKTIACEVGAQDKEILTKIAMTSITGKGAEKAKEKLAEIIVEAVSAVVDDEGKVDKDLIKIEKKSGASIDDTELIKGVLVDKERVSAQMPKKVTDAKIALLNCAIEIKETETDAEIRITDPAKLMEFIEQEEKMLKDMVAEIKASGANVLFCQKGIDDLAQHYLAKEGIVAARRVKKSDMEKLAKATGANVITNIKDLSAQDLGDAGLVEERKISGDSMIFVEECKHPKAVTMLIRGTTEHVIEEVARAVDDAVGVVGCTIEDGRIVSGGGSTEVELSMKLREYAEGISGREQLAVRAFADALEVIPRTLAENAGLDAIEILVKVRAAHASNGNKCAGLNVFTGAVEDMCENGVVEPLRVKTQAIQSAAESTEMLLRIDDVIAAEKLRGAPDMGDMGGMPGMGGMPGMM
Sequence of DNA polymerase III PolC-type (Bacillus subtilis (strain 168)) (P13267 whole entry, looked up): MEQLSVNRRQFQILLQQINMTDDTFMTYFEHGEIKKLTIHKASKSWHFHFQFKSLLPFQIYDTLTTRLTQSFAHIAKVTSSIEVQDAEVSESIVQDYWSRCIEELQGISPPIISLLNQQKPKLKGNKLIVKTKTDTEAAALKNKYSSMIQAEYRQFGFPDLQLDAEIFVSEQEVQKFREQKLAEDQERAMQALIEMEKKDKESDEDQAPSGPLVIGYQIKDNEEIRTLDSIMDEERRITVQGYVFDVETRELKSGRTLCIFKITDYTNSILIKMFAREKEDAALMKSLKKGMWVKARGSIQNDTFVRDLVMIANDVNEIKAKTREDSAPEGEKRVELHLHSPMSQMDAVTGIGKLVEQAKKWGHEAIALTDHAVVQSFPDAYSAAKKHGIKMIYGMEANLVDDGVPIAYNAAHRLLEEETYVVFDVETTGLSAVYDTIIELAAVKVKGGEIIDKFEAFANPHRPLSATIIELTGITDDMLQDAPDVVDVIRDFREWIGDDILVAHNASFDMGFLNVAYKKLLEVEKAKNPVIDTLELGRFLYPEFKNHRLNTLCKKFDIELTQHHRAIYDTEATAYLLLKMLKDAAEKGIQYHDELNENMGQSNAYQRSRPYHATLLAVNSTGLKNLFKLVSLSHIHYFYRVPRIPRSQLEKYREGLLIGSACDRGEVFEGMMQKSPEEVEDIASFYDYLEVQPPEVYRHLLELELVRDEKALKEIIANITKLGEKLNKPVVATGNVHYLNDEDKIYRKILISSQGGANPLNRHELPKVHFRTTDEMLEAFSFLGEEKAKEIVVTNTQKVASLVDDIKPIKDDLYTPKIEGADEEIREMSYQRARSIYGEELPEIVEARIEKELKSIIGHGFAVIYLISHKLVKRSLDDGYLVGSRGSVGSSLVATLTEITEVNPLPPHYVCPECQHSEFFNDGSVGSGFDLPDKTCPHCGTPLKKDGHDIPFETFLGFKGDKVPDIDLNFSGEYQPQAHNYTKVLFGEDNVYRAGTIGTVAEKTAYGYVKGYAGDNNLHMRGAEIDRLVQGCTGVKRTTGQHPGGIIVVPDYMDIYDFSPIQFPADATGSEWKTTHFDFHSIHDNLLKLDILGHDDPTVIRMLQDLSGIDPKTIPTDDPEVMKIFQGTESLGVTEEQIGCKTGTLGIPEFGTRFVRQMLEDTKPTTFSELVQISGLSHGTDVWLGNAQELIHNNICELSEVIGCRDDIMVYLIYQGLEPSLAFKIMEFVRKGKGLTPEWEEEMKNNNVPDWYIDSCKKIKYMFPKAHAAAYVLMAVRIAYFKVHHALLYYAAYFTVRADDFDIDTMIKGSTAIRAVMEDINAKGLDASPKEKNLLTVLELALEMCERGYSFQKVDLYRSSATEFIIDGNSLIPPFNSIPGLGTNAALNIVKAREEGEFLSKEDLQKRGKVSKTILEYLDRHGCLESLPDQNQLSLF
Sequence of Thioredoxin reductase 1, cytoplasmic (Rattus norvegicus) (O89049 whole entry, looked up): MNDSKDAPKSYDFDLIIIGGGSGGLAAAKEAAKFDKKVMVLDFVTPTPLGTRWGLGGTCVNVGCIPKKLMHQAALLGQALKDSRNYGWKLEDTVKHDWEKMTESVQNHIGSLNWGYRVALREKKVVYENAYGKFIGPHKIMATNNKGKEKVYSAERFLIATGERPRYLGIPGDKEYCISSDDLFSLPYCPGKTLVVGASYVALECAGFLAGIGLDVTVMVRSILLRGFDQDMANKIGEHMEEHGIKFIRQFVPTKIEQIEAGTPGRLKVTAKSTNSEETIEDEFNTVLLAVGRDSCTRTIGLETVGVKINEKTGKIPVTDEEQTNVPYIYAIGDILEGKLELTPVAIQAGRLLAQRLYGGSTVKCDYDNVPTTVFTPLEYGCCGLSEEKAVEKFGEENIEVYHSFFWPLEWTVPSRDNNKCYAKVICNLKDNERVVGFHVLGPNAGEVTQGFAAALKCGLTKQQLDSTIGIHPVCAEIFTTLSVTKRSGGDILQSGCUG
Sequence of M-phase phosphoprotein 8 (Homo sapiens) (Q99549 whole entry, looked up): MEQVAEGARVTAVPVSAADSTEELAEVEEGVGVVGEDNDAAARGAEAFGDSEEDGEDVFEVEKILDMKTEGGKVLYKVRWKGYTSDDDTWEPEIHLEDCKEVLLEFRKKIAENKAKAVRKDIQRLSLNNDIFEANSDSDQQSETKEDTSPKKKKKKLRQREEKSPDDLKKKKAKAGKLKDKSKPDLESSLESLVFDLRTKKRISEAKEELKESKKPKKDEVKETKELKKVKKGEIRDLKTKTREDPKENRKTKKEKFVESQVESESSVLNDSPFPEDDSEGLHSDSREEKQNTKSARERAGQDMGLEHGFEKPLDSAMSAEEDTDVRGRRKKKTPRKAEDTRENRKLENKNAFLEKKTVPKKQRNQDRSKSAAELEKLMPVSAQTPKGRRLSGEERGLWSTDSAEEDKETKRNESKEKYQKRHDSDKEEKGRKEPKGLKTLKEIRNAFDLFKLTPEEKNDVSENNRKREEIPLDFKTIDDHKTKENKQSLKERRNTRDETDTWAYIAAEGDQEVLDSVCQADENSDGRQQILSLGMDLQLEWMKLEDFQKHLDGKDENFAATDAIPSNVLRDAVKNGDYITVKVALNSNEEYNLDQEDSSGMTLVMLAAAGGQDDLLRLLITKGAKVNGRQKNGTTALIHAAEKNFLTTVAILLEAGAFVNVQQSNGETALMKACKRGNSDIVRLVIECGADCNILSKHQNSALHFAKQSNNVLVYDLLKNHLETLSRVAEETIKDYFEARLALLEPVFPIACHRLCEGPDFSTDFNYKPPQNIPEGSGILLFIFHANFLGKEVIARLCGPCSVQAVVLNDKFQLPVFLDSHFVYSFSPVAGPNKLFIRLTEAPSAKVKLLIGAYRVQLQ
Sequence of ATP-dependent 6-phosphofructokinase (Trypanosoma brucei brucei) (O15648 whole entry, looked up): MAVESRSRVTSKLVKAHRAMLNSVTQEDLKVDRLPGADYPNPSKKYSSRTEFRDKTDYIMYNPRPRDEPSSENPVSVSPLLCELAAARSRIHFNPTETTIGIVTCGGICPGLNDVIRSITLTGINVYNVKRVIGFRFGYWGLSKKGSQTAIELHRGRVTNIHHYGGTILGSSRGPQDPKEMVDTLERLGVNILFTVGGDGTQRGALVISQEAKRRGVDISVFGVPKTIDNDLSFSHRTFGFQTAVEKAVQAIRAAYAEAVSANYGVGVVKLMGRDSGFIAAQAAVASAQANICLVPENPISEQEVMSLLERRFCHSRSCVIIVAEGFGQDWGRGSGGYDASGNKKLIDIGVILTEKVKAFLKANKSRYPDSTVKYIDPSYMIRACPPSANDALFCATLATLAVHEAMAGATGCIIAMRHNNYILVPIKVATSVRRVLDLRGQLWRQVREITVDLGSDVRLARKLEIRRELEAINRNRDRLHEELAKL
Sequence of Beta-2 adrenergic receptor (Homo sapiens) (P07550 whole entry, looked up): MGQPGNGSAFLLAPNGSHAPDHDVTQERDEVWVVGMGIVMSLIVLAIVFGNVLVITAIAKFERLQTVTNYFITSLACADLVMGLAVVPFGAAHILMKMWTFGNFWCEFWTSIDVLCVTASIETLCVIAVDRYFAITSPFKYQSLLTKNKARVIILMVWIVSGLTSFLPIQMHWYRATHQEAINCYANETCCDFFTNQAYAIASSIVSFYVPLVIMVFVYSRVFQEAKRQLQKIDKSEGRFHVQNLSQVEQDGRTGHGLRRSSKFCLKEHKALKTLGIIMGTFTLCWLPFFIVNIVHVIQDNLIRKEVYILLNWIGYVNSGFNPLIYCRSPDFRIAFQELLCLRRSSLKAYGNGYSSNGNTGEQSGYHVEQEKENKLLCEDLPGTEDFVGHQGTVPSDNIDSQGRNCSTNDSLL
Sequence of Ubiquitin carboxyl-terminal hydrolase 2 (Homo sapiens) (O75604 whole entry, looked up): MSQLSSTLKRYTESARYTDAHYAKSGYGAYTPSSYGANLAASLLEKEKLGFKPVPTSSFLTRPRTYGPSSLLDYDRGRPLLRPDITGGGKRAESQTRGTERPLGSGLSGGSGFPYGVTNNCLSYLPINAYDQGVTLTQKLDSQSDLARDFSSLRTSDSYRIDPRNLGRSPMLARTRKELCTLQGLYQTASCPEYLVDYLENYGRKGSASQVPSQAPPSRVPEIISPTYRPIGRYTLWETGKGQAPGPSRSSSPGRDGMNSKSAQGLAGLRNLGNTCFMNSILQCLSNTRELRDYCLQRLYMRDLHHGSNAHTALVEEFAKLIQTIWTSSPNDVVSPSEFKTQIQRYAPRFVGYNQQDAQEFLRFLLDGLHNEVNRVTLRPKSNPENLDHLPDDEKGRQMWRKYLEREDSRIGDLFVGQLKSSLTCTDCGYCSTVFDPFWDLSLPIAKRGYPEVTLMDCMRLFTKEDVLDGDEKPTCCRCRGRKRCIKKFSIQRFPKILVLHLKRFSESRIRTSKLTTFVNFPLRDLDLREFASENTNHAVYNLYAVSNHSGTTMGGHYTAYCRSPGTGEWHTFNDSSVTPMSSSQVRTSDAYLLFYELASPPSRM
Sequence of Chromobox protein homolog 1 (Homo sapiens) (P83916 whole entry, looked up): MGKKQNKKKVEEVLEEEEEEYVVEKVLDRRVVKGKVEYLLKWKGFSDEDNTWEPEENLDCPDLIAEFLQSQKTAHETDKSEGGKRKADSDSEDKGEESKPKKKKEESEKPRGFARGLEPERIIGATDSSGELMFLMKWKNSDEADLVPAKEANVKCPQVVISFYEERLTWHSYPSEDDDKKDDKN

For `O=C1OC(=O)C2C3CCC(O3)C12` (stereo unspecified), the call in test [1], in [7], in test [8] and in test [16] was inactive. Also, the Potency result in test [2], in test [3], in [4], in test [5], in test [6] and in [9] was “inactive” in each case. In addition, the Potency result in [10], in test [11], in test [12], in test [13], in test [14] and in test [15] was “inactive” each time.

Regarding `CN(C)CCCc1cc(C(=O)Nc2ccc(-c3ccncc3)cc2)ccc1O`, the outcome in test [1], in [7], in [8] and in [17] was inactive. The Potency result in test [2], in test [3], in test [4], in test [5], in [6] and in [9] was “inactive” in each case. Besides, the Potency entry in test [12] and in test [13] was “inactive” each time.

For `Nc1ncnc2c1nc(Sc1ccc(Cl)cc1)n2[C@H]1OC2COP(=O)(O)O[C@@H]2C1O` (stereo partly specified), the compound was classed as inactive in test [1], in [7], in test [8], in test [17] and in test [16]. Also, the Potency result in test [2], in test [3], in [4], in [5], in test [6] and in [9] was “inactive” each time. The Potency result in test [12], in test [13] and in test [14] was “inactive” each time.

As to `CN1CCc2cc(Cl)c(O)cc2[C@@H](c2ccccc2)C1`, the call in [1], in [7], in [17] and in [16] was inactive. For the same compound, the Potency result in [2], in [3], in test [4], in test [5], in test [6] and in [9] was “inactive” throughout. Further, the Potency result in [12], in test [13], in test [14] and in [15] was “inactive” each time.

On to `c1ccc(C(NCCNC(c2ccccc2)c2ccccc2)c2ccccc2)cc1`, for which the result in [1], in test [7], in test [8] and in test [17] was inactive. Besides, the Potency result in test [2], in [5], in [6], in test [9], in test [12] and in test [13] was “inactive” throughout. For the same compound, in test [14], the Potency result is “inactive”. The values for the Potency in test [3] and in test [4] were 13.1 µM (active) and 18.5 µM (active), respectively.

Consider `CSc1nc(N)c2ncn([C@@H]3O[C@H](COP(=O)(O)OP(=O)(O)O)C(O)[C@H]3O)c2n1` (stereo partly specified), for which the compound was classed as inactive in test [1], in test [7], in [8], in test [17] and in test [16]. In addition, the Potency entry in [2], in test [3], in test [4], in test [5], in test [6] and in [12] was “inactive” throughout. In addition, the Potency result in test [13], in test [14] and in test [15] was “inactive” each time.

Turning to `Cc1ccccc1/C=C/C1=NCCN1`, the outcome in test [1], in [7], in test [8], in [17] and in test [16] was inactive. Also, the Potency result in test [2], in test [3], in test [4], in test [5], in [6] and in test [11] was “inactive” in each case. In addition, the Potency result in [12], in [13] and in test [14] was “inactive” each time.

For the compound `CCCCCCCCCCC(C)(C)C(=O)Nc1c(OC)cc(OC)cc1OC`, the result in [1], in test [7], in test [18], in test [8], in [17] and in test [16] was inactive. For the same compound, the Potency entry in test [2], in test [3], in [4], in test [5], in test [12] and in [13] was “inactive” in each case. The Potency result in [14] and in test [15] was “inactive” throughout.

In the case of `c1ccc(CN2CCC3(CCCc4ccccc43)CC2)cc1`, the compound was classed as inactive in test [1], in test [7], in test [18], in test [8] and in [17]. The Potency result in test [2], in [3], in [19], in test [5], in test [6] and in test [9] was “inactive” in each case. For the same compound, the Potency result in [12], in test [13], in [14] and in test [15] was “inactive” in each case.
